Sampled rows, rich in hits. Any-hit rate of the full collection: about 11%.
G9a block = inhibitors of human histone lysine methyltransferase G9a; Q96KQ7; G9a H3K9 monomethylation, AlphaScreen, 2 h; Potency, µM (series often up to 102 µM), without a hit: at the highest dose activity, negative = inhibition, usual class: inhibitors; 350,000 tested, 8.8% active; also: % is scaled to controls: 0 for no effect and ±100 for the full control effect; nearly all actives have a fitted effect of over 75% in size
Target sequence (Q96KQ7 913-1193 limits assumed): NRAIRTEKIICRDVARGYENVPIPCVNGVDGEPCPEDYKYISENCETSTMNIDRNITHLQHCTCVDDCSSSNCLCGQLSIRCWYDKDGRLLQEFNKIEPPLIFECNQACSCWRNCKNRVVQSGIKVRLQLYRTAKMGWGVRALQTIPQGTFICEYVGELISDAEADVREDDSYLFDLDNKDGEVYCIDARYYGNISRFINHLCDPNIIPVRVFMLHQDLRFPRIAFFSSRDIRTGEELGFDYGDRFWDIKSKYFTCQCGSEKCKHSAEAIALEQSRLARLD
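Signal arises when biotinylated H3K9 peptide, once monomethylated, bridges streptavidin donor and antibody-captured acceptor beads. Enzyme at 20 nM was preincubated 15 min with test compounds; peptide 500 nM and SAM 20 uM then reacted for 2 h.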
L3MBTL1 inh = blocks human L3MBTL1; Q9Y468; AlphaScreen L3MBTL1–H3K9me1 peptide binding; Potency, µM (top dose mostly 57.1 µM), for inactives: at the highest dose activity, negative = inhibition, actives largely listed as inhibitors; 230,000 tested, 0.66% active; also: % is scaled to controls: 0 for no effect and ±100 for the full control effect; nearly all actives have a fitted effect of over 60% in size
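AlphaScreen assay: L3MBTL1 (50 nM final) was preincubated 30 min at room temperature with biotinylated H3(1-15)K9me1 peptide (75 nM final), then 30 min with library compounds; streptavidin donor and nickel chelate acceptor beads (10 ug/mL final) added, 30 min dark.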
JMJD2A Tudor = inhibitors of human JMJD2A Tudor domain. O75164. AlphaScreen JMJD2A-Tudor / H3K4me3 peptide binding. Potency, µM (doses to about 114 µM), without a hit: at the highest dose activity change, negative = inhibition, hits mostly inhibitors. 390,000 tested, 4.4% active. AID 504339; also: % is scaled to controls: 0 for no effect and ±100 for the full control effect; nearly all actives have a fitted effect of over 50% in size
HP1b binding inh = blocks HP1-beta chromodomain binding to methylated histone tails; AID 540317; Potency, µM (titrated, usually from 114 µM), for the others: at the highest dose activity change, negative = inhibition, hits mostly inhibitors; 390,000 tested, 0.56% active; AlphaScreen HP1-beta / biotin-H3K9me3 peptide binding; also: nearly all actives have a fitted effect of over 70% in size
Target sequence (P83916 whole entry, looked up): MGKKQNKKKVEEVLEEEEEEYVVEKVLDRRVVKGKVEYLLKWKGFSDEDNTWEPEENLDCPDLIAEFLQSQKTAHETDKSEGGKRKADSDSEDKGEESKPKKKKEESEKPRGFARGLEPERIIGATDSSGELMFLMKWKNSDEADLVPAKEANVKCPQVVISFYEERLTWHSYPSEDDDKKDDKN
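HP1-beta protein (50 nM final) preincubated 30 min at room temperature with biotinylated H3(1-18)K9me3 peptide (50 nM) in PBS pH 7.4, 0.01% Tween-20, then compound added for 30 min. AlphaScreen streptavidin donor/nickel chelate acceptor beads (10 ug/mL final), 30 min dark, luminescence read.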
BAZ2B inh = BAZ2B (human) inhibition; Q9UIF8; 360,000 tested, 4.4% active; AlphaScreen BAZ2B-H3K14Ac peptide displacement; Potency, µM (doses to about 114 µM), without a hit: at the highest dose activity change, negative = inhibition, actives largely listed as inhibitors; also: % is scaled to controls: 0 for no effect and ±100 for the full control effect; nearly all actives have a fitted effect of over 60% in size
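AlphaScreen displacement of biotin-H3(5-23)K14Ac peptide (50 nM final) from BAZ2B (50 nM final) in PBS pH 7.4, 0.01% Tween-20; complex preformed 30 min RT, then compounds (top 110 uM) 30 min RT, beads 20 min dark.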
* = called active by the depositor; ? = inconclusive; / = no result given; ! = not active in a repeat; [ ] = remark or other dose. Calls follow the shape of the dose curve; as a rule, active = well fitted inhibition curve with a large enough effect; inconclusive = small, poorly fitted or top-dose-only effect; inactive = no such curve, though single readings can be large or run the other way. Potency is read from the fitted curve at half-maximal effect.

SMILES | G9a block | L3MBTL1 inh | JMJD2A Tudor | HP1b binding inh | BAZ2B inh
CC(c1nc2ccccc2c(=O)[nH]1)N(C)CCOc1ccc(Cl)cc1 (stereo not given) | 33.8% | -6.3% | -14.6% | 43.3% | -13.6%
O=P(C(Cl)Cl)(N1CCCCC1)N1CCCCC1 | 4.1% | / | -0.8% | / | 5.3%
O=C1NC(=O)N(c2ccc(Cl)cc2)C(=O)/C1=C\c1ccc(Sc2nc3ccccc3[nH]2)o1 | 3.16µM* | ? | 10µM* | 39.8µM* | 28.2µM*
O=[N+]([O-])c1cc(-n2cnnn2)c(O)c([N+](=O)[O-])c1 | 50.1µM* | -11.7% | -11.8%[11.4 µM] | 49.9% | -18.7%
CNC[C@H](O)c1ccc(O)c(OC)c1 | -9.2%[21.5 µM] | / | / | / | /
CCCCC(=O)N/N=C/c1c(O)n(CCc2ccccc2)c(=O)[nH]c1=O | 7.1%[12.7 µM] | -22.8% | 79.4µM* | 13.9% | ?
CCCCC(=O)Nc1c(C(=O)N2CCN(c3ccccc3F)CC2)oc2ccccc12 | ? | / | -16.9% | 21.4% | -14.6%
C[C@]12CCC3C(CC[C@H]4C[C@H](O)CC[C@]34C)[C@@H]1CC[C@@H]2C(=O)CO (stereo not given in full) | 31.2%[59 µM] | / | / | / | /
CCCCn1c(C)c(C(=O)O)c2cc(OC)ccc21 | -7.5%[59 µM] | -1.6% | -15.7% | 13.0% | -8.7%
CCOP(=O)(OCC)C(NC(=O)c1ccc(Cl)cc1)=C(Cl)Cl | 46.3%[0.501 µM] | 3.4% | -3.7% | 18.9% | -9.8%
O=C(/C=C/c1ccc(Br)cc1)NC(=S)N1C[C@H]2C[C@H](C1)c1cccc(=O)n1C2 | 50.1µM* | 7.7% | -31.3% | 11.3% | -10.8%
Cc1ccccc1[N+](=O)[O-] | 13.0%[0.501 µM] | 8.3% | -10.3% | 100.3% | -0.8%
COc1ccc(OC)c(N2C(=O)/C(=C/c3ccco3)C(=O)NC2=S)c1 | 1.78µM* | / | 1.58µM* | 3.16µM* | 1.41µM*
COc1ccc(OC)c(N2C(=O)NC(=O)/C(=C/c3ccc([N+](=O)[O-])s3)C2=O)c1 | 11.2µM* | / | 28.2µM* | 31.6µM* | 39.8µM*
COc1cc(/C=C/[N+](=O)[O-])ccc1OC(=O)c1cccnc1 | 3.55µM* | -8.1% | -22.6% | 15.9% | -31.9%
O=C(C(=C1N(Cc2ccc(Cl)nc2)CCN1Cc1ccc(Cl)nc1)[N+](=O)[O-])C(Cl)Cl | ? | / | 0.0% | 55.4% | -10.7%
Cc1ccc(/C=C2/C(=O)NC(=O)N(CCc3ccc(F)cc3)C2=O)s1 | -21.6%[59 µM] | 2.6% | ? | 31.9% | 0.5%
CCCCn1c(O)c(/C=N/NC(=O)c2ccncc2)c(=O)[nH]c1=S | -3.6% | -22.7% | -27.7% | 57.5% | 79.4µM*
CCCCn1c(-c2nn(C)cc2Cl)n[nH]c1=S | 12.6µM* | -8.8% | 7.94µM* | 3.3% | -2.1%[57.1 µM]
NC(=O)c1ccc(N=Cc2c(O)n(Cc3ccco3)c(=O)[nH]c2=O)cc1 | 39.8µM* | / | ? | 119.3% | ?
Cc1nn(Cc2ccccc2)c(C)c1C(=O)OCC(=O)NCc1ccco1 | ? | / | 2.0% | 14.8% | -18.2%
COc1ccc(NC(=O)CCCn2c(=O)oc3ccccc32)cc1Cl | -8.8%[59 µM] | 7.0% | -5.0% | 46.8% | -21.3%
CCCCOc1ccc(Cn2c(=O)oc3ccccc32)cc1 | 15.8% | / | -5.3% | 83.9% | -7.9%
CC(C)n1cnc2c(C(=O)N[C@H]3CN4CCC3CC4)cc(Cl)cc21 | 28.2%[59 µM] | / | / | / | /
C[N+]1(C)C2CC[C@H]1CC(OC(=O)C(CO)c1ccccc1)C2 (stereo not given in full) | 0.9%[59 µM] | 6.1% | -4.3% | 39.8% | -3.6%
SMILES | G9a block | L3MBTL1 inh | JMJD2A Tudor | HP1b binding inh | BAZ2B inh
COC(=O)c1c(C)n(Cc2ccco2)c2ccc(O)cc12 | ? | / | -11.9% | 13.0% | -34.6%
CN1C(=O)C(=Cc2cn(CC#N)c3ccccc23)C(=O)N(C)C1=O | -16.8% | / | -18.3% | 29.1% | -4.6%
O=C(N/N=C/c1c(O)n(Cc2ccccc2)c(=O)[nH]c1=O)c1ccncc1 | -37.4% | / | ? | 18.2% | 50.1µM*
OCC1CCCN2CCCCC12 (stereo not given) | 28.1%[59 µM] | / | / | / | /
Cc1ccc(-c2nnc(C)c(N3CCCC3)n2)cc1 | 6.4% | -11.3% | 16.5% | 50.7% | -0.3%
CCCCCCCn1c(=O)c(C(=O)Nc2cnccn2)c(O)c2ccccc21 | -0.4% | 11.0% | 7.8% | 69.7% | 5.0%
O=C(Cn1c(=O)oc2cc(S(=O)(=O)N3CCCC3)ccc21)Nc1cccc(C(F)(F)F)c1 | -33.8%[59 µM] | 51.0% | -11.1% | 12.3% | 28.8%
C[C@H](NC(=O)[C@@H](N)Cc1ccc(O)cc1)C(=O)NCC(=O)N(C)[C@@H](Cc1ccccc1)C(=O)NCCO | 34.6%[59 µM] | / | / | / | /
CCOC(=O)c1c(C)n(CCN2CCN(C)CC2)c2ccc(OC)cc12 | ? | -2.1% | 17.8µM* | ? | -33.8%
CC(C)NC(=O)N1CCC2(CC1)CCN(C(=O)Oc1ccccc1)CC2 | -19.0%[12.7 µM] | / | / | / | /
CN1C(=O)N(C)C(=O)C2(Cc3cc(N)ccc3N3CCN(c4ccccc4F)CC32)C1=O (stereo not given) | 28.2µM* | ? | / | / | 50.1µM*
COC(=O)C1=C(c2cc3ccccc3o2)C[C@@H]2CC[C@H]1N2C(=O)NC(C)C | / | / | 39.8µM* | 52.2% | /
CN1C(=O)/C(=C/c2ccc(Cl)s2)C(=O)NC1=S | / | 4.4% | 25.1µM* | 7.1% | -38.2%
CN1C(=O)C(=Cc2coc3ccccc3c2=O)C(=O)N(C)C1=O | 31.6µM* | -0.4% | -17.6% | 15.5% | -3.9%
COc1ccc2c(c[n+](C)c3c4cc5c(cc4ccc23)OCO5)c1OC | 16.8µM* | / | / | / | /
CCCCOP(=O)(OCCCC)C(Nc1ccc(C(=O)OCC)cc1)c1ccncc1 (stereo not given) | 7.4% | / | -11.4% | 50.0% | 20.7%
